PubChem BioAssay AID434970 (Sanford-Burnham Center for Chemical Genomics, 2010)
About 310 (2.8%) of roughly 11,000 compounds were called active. Cut-off read from the data, not from the text of the source: active = activity change below about -85%; inactive = the rest. The entries come from a sample that favours actives as a whole.

These compounds were tested on intestinal alkaline phosphatase [Mus musculus] (assay: mouse intestinal phosphatase enzyme activation – biochemical, luminescence, single concentration, confirmation (AID 434970)). Settings: purified mouse IAP, CDP-Star luminescence, 30 min, at 10 µM; activation factor: measured here: IAP activation factor, stronger effect = higher value; activity change, negative = activation: stronger effect = lower value.

Row | SMILES | activation factor | activity change, negative = activation
1 | O=C(CSc1nnc(-c2ccco2)n1Cc1ccco1)NCc1ccccc1 | 1.11 | -11.1% (inactive)
2 | COc1ccc(CNC(=O)Cn2cnc3c(NCc4ccccc4)ncnc32)cc1 | 1.01 | -0.55% (inactive)
3 | Cc1ccc(S(=O)(=O)N2CCC(C(=O)Nc3ccc(C(C)C)cc3)CC2)cc1 | 3.49 | -249% (active)
4 | CCOC(=O)C1=CNS(=O)(=O)NC1c1cccc(O)c1 (centres undefined) | 1.05 | -5.15% (inactive)
5 | COc1cc(NC(=O)c2ccc(F)cc2)c(OC)cc1Cl | 0.929 | 7.05% (inactive)
6 | CCOC(=O)N1CCC(NC(=O)C2CCC(Cn3c(=O)[nH]c4ccccc4c3=O)CC2)CC1 (centres undefined) | 0.908 | 9.15% (inactive)
7 | CSc1ccc(-c2nc(CSCC(=O)NCCCN3CCOCC3)c(C)o2)cc1 | 0.847 | 15.3% (inactive)
8 | Cc1cccc(NC(=S)NC2CCSc3ccccc32)c1 (centres undefined) | 3.43 | -242% (active)
9 | C[C@H](CO)N1C[C@H](C)[C@@H](CN(C)S(=O)(=O)c2cccs2)Oc2ccc(NC(=O)Nc3ccc4c(c3)OCO4)cc2C1=O | 1.88 | -87.5% (inactive)
10 | COc1ccc(CNC(=O)C(C)n2ccc3cc(S(=O)(=O)N4CCCCCC4)ccc32)cc1 (centres undefined) | 1.91 | -90.9% (inactive)
11 | C#CCOCCOCCOCCNc1nc(N2CCN(C(=O)CCCCCCCCCCNC(=O)[C@H]([C@@H](C)CC)n3cc(CCCCCN)nn3)CC2)nc(N2CCN(C(=O)CCCCCCCCCCNC(=O)[C@H](CCCCN)n3cc(CCCC(=O)O)nn3)CC2)n1 | 3.22 | -222% (active)
12 | CCN(CC)S(=O)(=O)c1cccc(-c2nnc(SCC(=O)c3cc(C)n(C)c3C)o2)c1 | 0.772 | 22.8% (inactive)
13 | COc1cccc(NC(=O)NCCCCc2ccccc2)c1 | 2.16 | -116% (active)
14 | CCCOc1ccc(Oc2cc(C)nc(SC)n2)nn1 | 1.01 | -1% (inactive)
15 | COc1ccc(CNC(=O)NCc2ccc(OC)c(OC)c2)cc1OC | 1.09 | -9% (inactive)
16 | Brc1ccc(-c2cnc(-c3cccs3)o2)cc1 | 0.944 | 5.65% (inactive)
17 | CCOC(=O)C1=CN(Cc2cccc(F)c2)S(=O)(=O)NC1c1ccc(F)c(Cl)c1 (centres undefined) | 0.881 | 11.9% (inactive)
